Test results: PubChem BioAssay (NCI)
Compounds without any hit were thinned out: in the full panel of roughly 79,000, 15% have a hit. Values without a mark were called inactive. Calls of active or inactive are those of the source. No stated cut-off is given here; in the data, active means growth inhibition above about 70%; inactive means the rest.

Experiment: NCI Yeast Anticancer Drug Screen. Data for the rad52 strain (AID 147);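 further: 0% = growth of vehicle-treated control cultures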
Settings: S. cerevisiae rad52 mutant growth inhibition; at 11.0 µM; stronger effect = higher value
Procedure, shortened: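 Inhibition of yeast growth, referenced to vehicle controls, was the measured output for a strain with defective DNA damage repair.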

Q: With `CCN(CC)CC[n+]1ccc2c(C)c3[nH]c4ccc(O)cc4c3c(C)c2c1` as the compound, how does the growth inhibition read?
A: Its growth inhibition is 67%.

Q: For `O=[n+]1c2ccc(Cl)cc2n([O-])c2ccc(Cl)cc21`, which growth inhibition is on record?
A: Its growth inhibition is 23%.

Q: Which growth inhibition does the source give for `CCOP(=O)(OCC)C(Cc1ccccc1)N=C(c1ccccc1)c1ccccc1` (centres undefined) here?
A: The growth inhibition was 4%.

Q: With `CC[C@@]1(O)C(=O)OCc2c1cc1n(c2=O)Cc2cc3c(N)cccc3nc2-1` as the compound, how does the growth inhibition read?
A: The growth inhibition was 85% (active).

Q: For `COC1C=COC2(C)Oc3c(C)c(O)c4c(c3C2=O)/C(=N/C2CCC(O)OC2C)C=C(NC(=O)/C(C)=C\C(=O)C2CC2C(O)C(C)C(O)C(C)C(OC(C)=O)C1C)C4=O` (centres undefined), which growth inhibition is on record?
A: Its growth inhibition is -4%.

Q: With `COc1cc2c(c(OC)c1OC)-c1c(cc3c(c1OC)OCO3)CC(C)C(C)(O)C2OC(=O)c1ccccc1` (centres undefined) as the compound, how does the growth inhibition read?
A: Its growth inhibition is -25%.

Q: With `O=c1ssc2ncccc12` as the compound, how does the growth inhibition read?
A: Its growth inhibition is 71% (active).

Q: With `O=C1C2C(C(=O)N1c1ccc(OCc3ccccc3)cc1)C1c3ccccc3C2C2CCCCN21` (centres undefined) as the compound, how does the growth inhibition read?
A: The growth inhibition was 3%.

Q: With `COc1ccc(-c2cn(-c3ccc(I)cc3)c3ncnc(N)c23)cc1` as the compound, how does the growth inhibition read?
A: Its growth inhibition is -9%.

Q: For `CCOC(=O)C(NC(=O)c1ccccc1)(N1CCN(c2cc3c(cc2F)c(=O)c(C(=O)O)cn3C2CC2)CC1)C(F)(F)F` (centres undefined), which growth inhibition is on record?
A: The growth inhibition was 11%.

Q: Which growth inhibition does the source give for `C/C(=N\O)C1CC2C=C(C#N)C1N(Cc1ccccc1)C2` (centres undefined) here?
A: The growth inhibition was -1%.

Q: For `CC/C(=C(\c1ccccc1)c1ccc(OCCN(C)C)cc1)c1ccccc1`, which growth inhibition is on record?
A: Its growth inhibition is 38%.

Q: For `COc1ccccc1N=NC(C(=O)c1ccccc1)C(=O)c1ccccc1`, which growth inhibition is on record?
A: The growth inhibition was 16%.

Q: Which growth inhibition does the source give for `CC(O)C(O)C(O)C(/C=N\Nc1ccccc1)=N/Nc1ccccc1` (centres undefined) here?
A: The growth inhibition was 12%.

Q: With `COc1ccc(/C=C2\SC(=S)N(/C=C/c3nc4ccccc4[nH]c3=O)C2=O)cc1OC` as the compound, how does the growth inhibition read?
A: Its growth inhibition is 26%.

Q: Which growth inhibition does the source give for `N#CN=Nc1cc(Cl)c(N=NC#N)cc1Cl` here?
A: The growth inhibition was -18%.

Q: With `Cc1ccc(S(=O)(=O)Oc2cc(Cl)c(Cl)cc2Cl)cc1` as the compound, how does the growth inhibition read?
A: Its growth inhibition is 9%.

Q: Which growth inhibition does the source give for `c1ccc2c(c1)Oc1cccc3cccc-2c13` here?
A: Its growth inhibition is 5%.

Q: For `O=C(c1ccc(Cl)cc1Cl)C(Cl)Cl`, which growth inhibition is on record?
A: The growth inhibition was 14%.

Q: Which growth inhibition does the source give for `CC(C)C1=CCC2C(=C1)CCC1C(C)(C(=O)O)CCCC21C` (centres undefined) (tested in a mixture with another compound) here?
A: Its growth inhibition is 12%.

Q: Which growth inhibition does the source give for `COc1cc(/C=C2\CCc3ccccc3C2=O)cc(OC)c1OC` here?
A: Its growth inhibition is 3%.

Q: With `CC(=O)[O][Bi]([c]1ccccc1)[c]1ccccc1` as the compound, how does the growth inhibition read?
A: Its growth inhibition is 72% (active).

Q: With `S=C(N/N=C/c1ccccn1)Nc1ccc(Cl)cc1` as the compound, how does the growth inhibition read?
A: Its growth inhibition is -3%.

Q: For `COc1cc(CC2CC(c3ccc4c(c3)OCO4)OC2=O)cc(OC)c1OC` (centres undefined), which growth inhibition is on record?
A: The growth inhibition was 1%.

Q: For `CNC1C(OC2C(OC3C(O)C(O)C(N=C(N)N)C(O)C3N=C(N)N)OC(C)C2(O)CO)OC(CO)C(O)C1O` (centres undefined), which growth inhibition is on record?
A: The growth inhibition was 2%.

Q: For `NNC(=O)CCc1ccc2ccc3ccccc3c2c1`, which growth inhibition is on record?
A: Its growth inhibition is 1%.

Q: Which growth inhibition does the source give for `Oc1ccc2ccccc2c1C(c1ccc(Cl)cc1)c1c(O)ccc2ccccc12` here?
A: Its growth inhibition is -17%.

Q: Which growth inhibition does the source give for `CCCCN(CCCC)CCSc1ccc(Cl)cc1` here?
A: Its growth inhibition is -10%.

Q: Which growth inhibition does the source give for `CCC(C)COC(=O)c1ccc(N=Cc2ccc(C=Nc3ccc(C(=O)OCC(C)CC)cc3)cc2)cc1` (centres undefined) here?
A: The growth inhibition was 6%.

Q: With `CC1(C)C(=O)OC(n2cc(F)c(=O)[nH]c2=O)C1=O` (centres undefined) as the compound, how does the growth inhibition read?
A: The growth inhibition was -27%.

Q: With `O=[N+]([O-])CC(SCc1ccccc1)c1ccc2c(c1)OCO2` (centres undefined) as the compound, how does the growth inhibition read?
A: The growth inhibition was 92% (active).

Q: Which growth inhibition does the source give for `COc1cc2c(cc1[N+](=O)[O-])C(=O)C(Br)(Br)CCC2` here?
A: The growth inhibition was 98% (active).

Q: For `OCC1OC(OCC(O)C(O)C(O)C(/C=N/Nc2ccccc2)=N/Nc2ccccc2)C(O)C(O)C1O` (centres undefined), which growth inhibition is on record?
A: The growth inhibition was 16%.

Q: With `COc1ccc(N=C2C(=O)Nc3ccc(Br)cc32)cc1` as the compound, how does the growth inhibition read?
A: The growth inhibition was 18%.

Q: Which growth inhibition does the source give for `Cn1c(=O)c2ccccc2c2ccccc21` here?
A: Its growth inhibition is 32%.

Q: For `CC[n+]1ccc2c(C)c3[nH]c4ccc(O)cc4c3c(C)c2c1`, which growth inhibition is on record?
A: Its growth inhibition is 70% (active).

Q: For `CC(=O)ON1C(=O)c2cccc3cccc(c23)C1=O`, which growth inhibition is on record?
A: Its growth inhibition is 91% (active).

Q: With `COc1ccc2ccc3ccccc3c2c1C=O` as the compound, how does the growth inhibition read?
A: The growth inhibition was -3%.

Q: With `OC1CCCc2c1cc1ccc3cccc4ccc2c1c34` (centres undefined) as the compound, how does the growth inhibition read?
A: Its growth inhibition is 98% (active).
